In PubChem BioAssay one finds composite z-score and z-score data, which are given here for 17 molecules.

Calls of active or inactive are those of the source.

The test system of assay [1] is Plasmodium falciparum Sir2 (PF13_0152, Sir2A). As to the kind of experiment: pfSir2 binders on small-molecule microarrays, primary screen, biochemical, small-molecule microarray, 635 nm fluorescence (AID 1098).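 Also: score merges spot fluorescence intensity with its signal-to-noise ratio.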 The following applies: small-molecule microarray binding, fluorescence 635 nm; higher = more signal.
Assay [2] can be described thus: small-molecule microarray binders of probe aDKK1, primary screen, biochemical, biotinylated probe, 635/667 nm fluorescence (AID 1099).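 Also: score merges 667nm spot fluorescence with signal to noise across triplicate slides; reference of the scale not given here.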 The note with it: higher = more signal.
Assay [3] is described as follows: small-molecule microarray binders of probe aCHRDL2, primary screen, biochemical, biotinylated probe, 635/667 nm fluorescence (AID 1100). The following applies: higher = more signal.
Assay [4] in a line: splicing luciferase reporter signal modulators, primary screen, spliceosome inhibition project, cell-based, HEK293, splice +/- reporter (AID 1101).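 Also: HEK293 cells carrying a splicing-competent luciferase reporter gene; test concentration not given here.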 The note with it: luminescence, 24 h, higher = more signal, called active from +8 up or from −8 down.
In assay [5] the target is Fibroblast growth factor 10 (Homo sapiens) (UniProt O15520). As to the kind of experiment: FGF10 binders on small-molecule microarrays, primary screen, biochemical, small-molecule microarray, 635 nm fluorescence (AID 1102). The note with it: FGF10 binding, fluorescence 635 nm, higher = more signal.
Assay [6] deals with glycogen synthase kinase-3 (GSK3A per assay name; protocol says GSK3B). As to the kind of experiment: GSK3 binders on small-molecule microarrays, primary screen, biochemical, small-molecule microarray, 635 nm fluorescence, GSK3A (AID 1103). Also: the record names both GSK3A and GSK3B. The following applies: small-molecule microarray binding, fluorescence 635 nm; higher = more signal.
The target in assay [7] is Epidermal growth factor receptor (Homo sapiens) (UniProt P00533). In words: EGFR binders on small-molecule microarrays, primary screen, biochemical, small-molecule microarray, 635 nm fluorescence (AID 1104).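 Also: score merges 667 nm emission intensity with spot signal to noise over triplicate slides.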 The note with it: EGFR binding, higher = more signal.
For assay [8], the target named is Follistatin-related protein 3 (Homo sapiens) (UniProt O95633). As to the kind of experiment: FSTL3 binders on small-molecule microarrays, primary screen, biochemical, small-molecule microarray, 635 nm fluorescence (AID 1105).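 Also: score merges emission near 667 nm and signal to noise per printed spot across three slides.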 The note with it: FSTL3 binding, higher = more signal.
The target in assay [9] is Dickkopf-related protein 1 (Homo sapiens) (UniProt O94907). In words: DKK1 binders on small-molecule microarrays, primary screen, biochemical, small-molecule microarray, 635 nm fluorescence scan (AID 1106).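 Also: score merges emission near 667 nm with signal to noise over three replicate slides.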 The following applies: DKK1 binding, higher = more signal.
Assay [10] deals with Inhibin beta A chain (activin A). In words: INHBA (activin A) binders on microarrays, primary screen, biochemical, small-molecule microarray, 635 nm fluorescence scan (AID 1107).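 Also: mouse activin A protein probed at 4.33 µg/mL on printed slides; score merges bound-protein fluorescence near 667 nm with spot signal-to-noise.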 The following applies: small-molecule microarray binding, higher = more signal.

Chain of Epidermal growth factor receptor (Homo sapiens) (P00533 whole entry, looked up): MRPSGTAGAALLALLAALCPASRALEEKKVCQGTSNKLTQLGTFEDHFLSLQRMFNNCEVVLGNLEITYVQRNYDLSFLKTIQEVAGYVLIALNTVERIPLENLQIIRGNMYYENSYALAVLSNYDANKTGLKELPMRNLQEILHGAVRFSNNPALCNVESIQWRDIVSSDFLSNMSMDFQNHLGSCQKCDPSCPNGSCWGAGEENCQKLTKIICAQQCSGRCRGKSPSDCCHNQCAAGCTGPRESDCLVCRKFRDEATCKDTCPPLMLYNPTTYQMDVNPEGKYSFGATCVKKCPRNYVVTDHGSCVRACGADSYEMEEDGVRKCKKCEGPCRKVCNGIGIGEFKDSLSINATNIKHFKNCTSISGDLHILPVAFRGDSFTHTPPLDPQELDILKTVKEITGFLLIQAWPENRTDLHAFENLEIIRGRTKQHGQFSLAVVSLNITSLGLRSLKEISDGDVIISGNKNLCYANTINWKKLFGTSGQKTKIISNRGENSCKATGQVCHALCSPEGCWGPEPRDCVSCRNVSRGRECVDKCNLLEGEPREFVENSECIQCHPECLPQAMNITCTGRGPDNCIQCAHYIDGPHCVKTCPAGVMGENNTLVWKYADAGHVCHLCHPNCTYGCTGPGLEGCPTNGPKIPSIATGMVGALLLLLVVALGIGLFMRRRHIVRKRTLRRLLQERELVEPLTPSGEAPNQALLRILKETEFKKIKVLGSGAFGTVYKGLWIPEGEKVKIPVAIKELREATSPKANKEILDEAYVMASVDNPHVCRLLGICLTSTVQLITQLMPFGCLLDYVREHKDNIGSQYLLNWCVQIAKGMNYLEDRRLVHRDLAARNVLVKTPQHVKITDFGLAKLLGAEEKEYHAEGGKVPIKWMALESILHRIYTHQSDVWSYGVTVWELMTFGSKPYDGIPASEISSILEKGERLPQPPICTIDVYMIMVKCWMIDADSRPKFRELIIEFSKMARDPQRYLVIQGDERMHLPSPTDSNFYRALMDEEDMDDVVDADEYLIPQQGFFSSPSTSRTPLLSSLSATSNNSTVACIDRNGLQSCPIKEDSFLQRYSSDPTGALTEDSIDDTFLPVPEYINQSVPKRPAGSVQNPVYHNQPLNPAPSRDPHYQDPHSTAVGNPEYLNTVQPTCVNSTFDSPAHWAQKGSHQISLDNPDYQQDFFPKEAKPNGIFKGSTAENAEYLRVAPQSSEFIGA
Chain of Follistatin-related protein 3 (Homo sapiens) (O95633 whole entry, looked up): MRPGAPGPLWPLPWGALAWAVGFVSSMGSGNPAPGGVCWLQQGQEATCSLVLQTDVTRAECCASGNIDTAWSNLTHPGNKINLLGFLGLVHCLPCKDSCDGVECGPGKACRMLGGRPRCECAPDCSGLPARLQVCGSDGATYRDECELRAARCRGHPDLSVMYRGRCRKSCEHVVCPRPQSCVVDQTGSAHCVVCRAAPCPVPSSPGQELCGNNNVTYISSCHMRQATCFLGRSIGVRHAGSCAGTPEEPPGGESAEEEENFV
Chain of Fibroblast growth factor 10 (Homo sapiens) (O15520 whole entry, looked up): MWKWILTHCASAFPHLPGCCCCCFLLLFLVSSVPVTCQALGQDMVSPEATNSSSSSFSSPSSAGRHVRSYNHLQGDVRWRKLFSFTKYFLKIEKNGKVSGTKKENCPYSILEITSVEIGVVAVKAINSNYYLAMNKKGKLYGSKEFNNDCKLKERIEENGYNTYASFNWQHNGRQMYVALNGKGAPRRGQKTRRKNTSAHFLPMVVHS
Chain of Dickkopf-related protein 1 (Homo sapiens) (O94907 whole entry, looked up): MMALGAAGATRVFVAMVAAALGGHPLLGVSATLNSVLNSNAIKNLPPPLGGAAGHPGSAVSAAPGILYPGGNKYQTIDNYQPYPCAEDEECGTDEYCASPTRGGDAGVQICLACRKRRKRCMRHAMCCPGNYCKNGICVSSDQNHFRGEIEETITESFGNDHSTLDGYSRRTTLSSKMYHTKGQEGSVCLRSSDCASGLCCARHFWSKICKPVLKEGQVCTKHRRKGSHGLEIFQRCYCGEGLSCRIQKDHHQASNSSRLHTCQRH

Take `O=C1[C@@]23C=C(Br)[C@H](C[C@@H]2COC3)[C@]12CO2`: the composite z-score in assay [1] was -1.5; in assay [2] it was -0.183; in assay [3], -0.188; in assay [5], -0.573; in assay [6] it was -0.88; in assay [7] it was -1.24. Also, the composite z-score in [8] is -0.858; in [9] it was -0.297; in assay [10], 1.69. The z-score in [4] was 1.91 (inactive).
Take `O=C(CS)NCCCCCNC(=O)[C@H]1C[C@H]2C(=O)NCC(=O)N2[C@H]1c1ccc(O)cc1`: the composite z-score in [1] was 0.394; in assay [2] it was -0.164; in assay [3], 0.699; in assay [5], -1.04; in [6], -1.32; in [7] it was -0.641. The composite z-score in assay [8] was -0.749; in [9] it was -0.887; in assay [10], -0.583. For the same molecule, the z-score in [4] was -1.35 (inactive).
On to `COCCOC(=O)N1C(=O)[C@@]2(c3ccccc31)[C@H](C(=O)N1CCCCCCC1)[C@H]1C(=O)O[C@H](c3ccccc3)[C@H](c3ccccc3)N1[C@@H]2c1ccc(OCCO)cc1`, for which the composite z-score in [1] is 2.08; in assay [2] it was 3.12; in assay [3], 1.76; in assay [5], 1.69; in assay [6], 1.49; in [7], 2.05. The composite z-score turned out to be 1.79 in [8], 2.72 in assay [9] and 1.77 in assay [10]. Also, the z-score in assay [4] was -0.69 (inactive).
As to `CO[C@H]1O[C@H](CO)[C@@H](OC(=O)Nc2ccc(Br)cc2)[C@@H]2OC(=O)[C@H](Cc3cccc(Br)c3)C/C=C/C[C@@H](Cc3cccc(Br)c3)C(=O)O[C@@H]12`, the composite z-score in assay [1] is 0.272; in [2], -0.157; in assay [3], 0.179; in assay [5], 0.383; in assay [6], -1.05; in assay [7], -0.461. Besides, the composite z-score is 0.285 in assay [8], -0.0367 in assay [9] and 0.0396 in assay [10]. Also, the z-score in assay [4] was -0.838 (inactive).
As to `C=CCNC(=O)[C@H]1[C@@H]2C(=O)O[C@@H](c3ccccc3)[C@@H](c3ccccc3)N2[C@@H](c2ccc(O)cc2)[C@]12C(=O)Nc1ccc(C#CCCO)cc12`, the composite z-score is 0.526 in assay [1]; 0.0418 in assay [2]; 0.198 in assay [3]; -0.818 in assay [5]; -0.572 in assay [6]; -0.326 in assay [7]. The results for the composite z-score in [8], in assay [9] and in [10] were -0.561, 0.0898 and 0.629, respectively. Moreover, in assay [4], the z-score was 0.0704 (inactive).
Turning to `COCC(=C=CC[C@H](O)c1cccc(OCCO)c1)CCO`, the composite z-score in assay [1] is 0.34; in assay [2] it was -0.0405; in assay [3], -0.101; in assay [5], 0.569; in assay [6], -0.218; in assay [7], -0.0436. The figures for the composite z-score in [8], in assay [9] and in [10] were 0.688, 0.0241 and 0.177, respectively. The z-score in [4] is 0.105 (inactive).
Regarding `CCOC(=O)C[C@H]1[C@H](OC(=O)c2ccc(C(=O)c3ccccc3)cc2)[C@@H](NC(=O)Cc2ccc(OC)cc2)c2cc(OCCCO)ccc2N1C(=O)c1ccc2ccccc2n1`, the composite z-score in [1] was 0.31; in [2], 0.05; in [3], 0.161; in assay [5], 0.526; in assay [6] it was 0.392; in [7] it was 0.208. For the same molecule, the composite z-score in assay [8] is 0.811; in [9], 0.0905; in assay [10], 0.468. The z-score in [4] was 0.409 (inactive).
For the molecule `COC(=O)c1c2oc(c1C(=O)OC)C(=O)N[C@@H](C(C)C)Cn1cc(nn1)C1(CCCCC1)NC(=O)N[C@H](CO)CC2`, the composite z-score was 1.68 in [1]; -0.324 in [2]; -0.288 in assay [3]; 0.408 in [5]; 0.0356 in [6]; -0.375 in assay [7]. The composite z-score in assay [8] is -0.0824; in assay [9], 0.145; in assay [10], -0.462. The z-score in [4] was 0.343 (inactive).
Regarding `CN1CCC(CCCO)=CC1c1cccs1` (stereo not given), the composite z-score in [1] was 0.238; in assay [2], -0.391; in [3], -0.141; in [5] it was -0.095; in [6], 0.0706; in assay [7], -0.185. Also, the composite z-score in assay [8] was -0.61; in [9] it was 0.208; in [10], 0.233. Moreover, the z-score in [4] is 0.697 (inactive).
As for `O=C1O[C@H](c2ccccc2)[C@H](c2ccccc2)N2[C@H]1[C@@H](C(=O)NC[C@H](O)c1ccccc1)[C@]1(C(=O)Nc3ccc(C#CC4=CCCCC4)cc31)[C@H]2c1ccccc1OCCO`, the composite z-score turned out to be 0.312 in assay [1]; 0.697 in assay [2]; 0.722 in assay [3]; 0.439 in [5]; 1.13 in [6]; 0.208 in assay [7]. In addition, the composite z-score was determined as 0.627 in [8], 0.359 in assay [9] and 1.06 in assay [10]. The z-score in assay [4] is -1.74 (inactive).
Regarding `O=C(CS)NCCCCCNC(=O)[C@H]1C[C@H]2C(=O)NCC(=O)N2[C@H]1c1cccc(OCCO)c1`, the composite z-score is 1.59 in [1]; -0.248 in [2]; 0.504 in assay [3]; -0.0137 in assay [5]; -1.11 in assay [6]; -0.538 in [7]. The composite z-score in assay [8] is 0.101; in [9] it was 0.129; in assay [10], -0.462. For the same molecule, the z-score in assay [4] is -0.957 (inactive).
As to `C=CCC(OC(C)=O)[C@@H]1[C@@H](N(Cc2ccc(-c3ccccc3)cc2)C(=O)Cc2ccc(F)cc2)c2cc(OCCCO)ccc2N1C(=O)c1ccc2ccccc2c1` (stereo not given in full), the composite z-score in [1] was -0.352; in assay [2], -0.0183; in assay [3], 0.345; in [5], 0.0036; in assay [6] it was 0.0557; in assay [7], 0.0144. Besides, the composite z-score in assay [8] is 0.268; in [9], -0.4; in assay [10], 1.18. Further, the z-score in assay [4] is -0.519 (inactive).
Take `O=C(NCc1ccccc1)[C@@H]1c2ccccc2C(=O)N(C2Cc3ccccc3C2)[C@H]1c1ccc(CO)cc1`: the composite z-score in assay [1] is 0.81; in assay [2] it was 0.689; in [3] it was 1.01; in assay [5], 0.732; in assay [6] it was 0.737; in assay [7], -0.318. For the same molecule, the composite z-score in [8] is 0.475; in assay [9], 0.0698; in [10] it was 0.344. In addition, the z-score in [4] was -0.0178 (inactive).
In the case of `O=C1NC(=O)C2C1C=CC(C(O)c1ccc(-c3ccccc3)s1)N2Nc1ccc(Cl)cc1Cl` (stereo not given), the composite z-score in assay [1] was 1.02; in assay [2], -0.214; in assay [3], 0.956; in assay [5], 0.227; in assay [6], 0.508; in assay [7] it was 0.112. In addition, the composite z-score in [8] is 0.992; in assay [9] it was -0.729; in [10] it was 0.959. Also, the z-score in [4] is 0.624 (inactive).
As for `Cc1ccc(S[C@]2(C(=O)O)CC(=O)N(C(C)C)[C@@H]2c2ccc(CO)cc2)cc1`, the composite z-score was 0.161 in assay [1]; -0.11 in assay [2]; 0.34 in assay [3]; 0.224 in assay [5]; -0.207 in assay [6]; -0.468 in assay [7]. Further, the composite z-score is 0.147 in assay [8], 0.0142 in assay [9] and 0.754 in assay [10]. For the same molecule, the z-score in assay [4] was -0.448 (inactive).
On to `C=CCN1C(=O)[C@]2(Cc3ccccc3)N=C(c3ccc(OCCCO)cc3)O[C@@H]2c2ccccc21`, for which the composite z-score in [1] worked out at 1.16; in assay [2], 0.0729; in assay [3], 0.795; in [5], 0.755; in [6], 1.27; in assay [7], 0.781. The figures for the composite z-score in assay [8], in [9] and in assay [10] were 0.878, 0.547 and 1.13, respectively. In assay [4], the z-score is -1.37 (inactive).
As to `COC(=O)[C@@]1(Cc2ccc(OC)cc2)[C@H]2c3cc(C(=O)N4CCCC4)n(Cc4nc5ccccc5[nH]4)c3C[C@H]2CN1C(=O)c1ccccc1`, the composite z-score stood at 1.36 in [1]; 1.48 in assay [2]; 1.34 in assay [3]; 0.77 in [5]; 0.54 in assay [6]; 0.206 in [7]. Also, the composite z-score in [8] was 1.05; in [9], -0.49; in assay [10] it was 1.28. Besides, in [4], the z-score is -1.29 (inactive).
